From PubChem BioAssay (NCI)
About 83,000 compounds went through this panel and 20% of them were active in at least one assay; those are over-represented in the sample as a whole.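 Cells were grown in 96-well plates and exposed to the test compound at a single concentration for 48 hours; results are reported as percent growth, with values below 10 considered active.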 Calls of active or inactive are those of the source.

Key:
Assay in all cases: NCI-60 one-dose screen, 48 h (100 = growth as untreated, 0 = no growth, -100 = all killed)
Details in all cases: 10 µM unless noted
DU-145 prostate = tested on: DU-145 prostate
K-562 leukemia = tested on: K-562 leukemia
MALME-3M melanoma = tested on: MALME-3M melanoma
RXF 393 renal = tested on: RXF 393 renal
SF-268 CNS = tested on: SF-268 CNS
SF-295 CNS = tested on: SF-295 CNS
SF-539 CNS = tested on: SF-539 CNS
UACC-257 melanoma = tested on: UACC-257 melanoma
M14 melanoma = tested on: M14 melanoma

Measured: growth

CC(=O)Nc1cccc(Nc2nc(N[C@H]3CCCc4ccccc43)c3ccccc3n2)c1
inactive: DU-145 prostate 104% | K-562 leukemia 94.2% | MALME-3M melanoma 102% | RXF 393 renal 120% | SF-268 CNS 95.5% | SF-295 CNS 97.3% | SF-539 CNS 97.2% | UACC-257 melanoma 102% | M14 melanoma 101%

N#Cc1c(-c2ccc(Br)cc2)nc2n[nH]c(-c3ccc(Br)cc3)c2c1-c1ccc(C(F)(F)F)cc1
inactive: DU-145 prostate 26.2% | RXF 393 renal 46.7% | SF-268 CNS 34.7% | SF-539 CNS 54.2% | UACC-257 melanoma 28.5% | M14 melanoma 29.2%
active: K-562 leukemia -9.32% | MALME-3M melanoma -14.5% | SF-295 CNS 1.6%

COc1cc(CNC(=O)/C=C/c2ccc3c(c2)OCO3)ccc1OCc1cn(-c2ccc([N+](=O)[O-])cc2)nn1
inactive: DU-145 prostate 103% | K-562 leukemia 92.8% | MALME-3M melanoma 87.6% | RXF 393 renal 72.2% | SF-268 CNS 86.9% | SF-295 CNS 88% | SF-539 CNS 79.8% | UACC-257 melanoma 91.5% | M14 melanoma 92.9%

CC1=C(C(=O)OCc2ccccc2)C(c2c(O)cc(O)cc2O)n2c(nc3ccccc32)N1 (stereo not given)
inactive: DU-145 prostate 82.3% | K-562 leukemia 17.4% | MALME-3M melanoma 52.7% | RXF 393 renal 25.5% | SF-268 CNS 52.7% | SF-295 CNS 25.4% | SF-539 CNS 16.8% | UACC-257 melanoma 47.9% | M14 melanoma 41.7%

CSc1ccccc1NC(=O)c1ccc2nnn(/C(C#N)=C/c3ccccn3)c2c1
active: DU-145 prostate -97.9% | K-562 leukemia 1.03% | MALME-3M melanoma -94.7% | RXF 393 renal -98.8% | SF-268 CNS 6.52% | SF-295 CNS 2.24% | SF-539 CNS -100% | UACC-257 melanoma -89.8% | M14 melanoma -93.6%

COc1ccc(NC(=O)c2sc3nc(C(C)C)ccc3c2N)cc1
inactive: DU-145 prostate 78.9% | K-562 leukemia 50% | MALME-3M melanoma 83.4% | RXF 393 renal 89.2% | SF-268 CNS 99.7% | SF-295 CNS 72.3% | SF-539 CNS 84.1% | UACC-257 melanoma 88.7% | M14 melanoma 93.4%

CSc1ccccc1NC(=O)c1ccc2nn(/C(C#N)=C/c3ccccn3)nc2c1
active: DU-145 prostate -99.5% | K-562 leukemia -10.1% | MALME-3M melanoma -89% | RXF 393 renal -95.8% | SF-295 CNS -21.9% | SF-539 CNS -93.1% | UACC-257 melanoma -91% | M14 melanoma -88.1%
inactive: SF-268 CNS 14.6%

CCOC(=O)C1=C(N)N(c2ccccc2)C2=C(C(=O)CC(C)(C)C2)C1c1ccc(Cl)cc1Cl (stereo not given)
inactive: DU-145 prostate 46% | K-562 leukemia 13% | MALME-3M melanoma 27.9% | RXF 393 renal 21.2% | SF-268 CNS 52.1% | SF-295 CNS 23.6% | SF-539 CNS 33.3% | UACC-257 melanoma 35% | M14 melanoma 41.3%

Cc1ccc2c(N)c(C(=O)Nc3ccc(OC(F)(F)F)cc3)sc2n1
inactive: DU-145 prostate 82.1% | MALME-3M melanoma 75.3% | RXF 393 renal 86.3% | SF-268 CNS 98.9% | SF-295 CNS 42.9% | SF-539 CNS 36.5% | UACC-257 melanoma 70% | M14 melanoma 82.9%
active: K-562 leukemia 9.66%

O=C(/C=C/c1ccc(-c2ccccc2)cc1)c1nc2ccccc2n1Cc1ccc(F)cc1
active: MALME-3M melanoma 0% | SF-539 CNS -15.9%
inactive: DU-145 prostate 54.4% | K-562 leukemia 21.7% | RXF 393 renal 13.6% | SF-268 CNS 62.4% | SF-295 CNS 40.4% | UACC-257 melanoma 49.5% | M14 melanoma 39.6%

Cc1ccc2c(N)c(C(=O)Nc3ccc(-c4ccccc4)cc3)sc2n1
inactive: DU-145 prostate 88.4% | K-562 leukemia 36.9% | MALME-3M melanoma 65.5% | RXF 393 renal 30.5% | SF-268 CNS 101% | SF-295 CNS 45.6% | SF-539 CNS 67.7% | UACC-257 melanoma 61% | M14 melanoma 73.2%

N#Cc1c(-c2cccc(Cl)c2Cl)cc(-c2ccc3ccccc3c2)[nH]c1=O
inactive: DU-145 prostate 75.8% | K-562 leukemia 91.2% | MALME-3M melanoma 66% | RXF 393 renal 60.9% | SF-268 CNS 71.8% | SF-295 CNS 31.8% | SF-539 CNS 79.7% | UACC-257 melanoma 94.2% | M14 melanoma 32.5%

N#Cc1ccc(C(=O)Nn2c(N)cc3ccccc3c2=O)cc1
inactive: DU-145 prostate 115% | K-562 leukemia 89.6% | MALME-3M melanoma 77.9% | RXF 393 renal 104% | SF-268 CNS 106% | SF-295 CNS 99% | SF-539 CNS 90% | UACC-257 melanoma 99.5% | M14 melanoma 94.5%

CC(=O)Nc1ccc(-c2cn(-c3cccc(C(=O)Nc4ccc(N5CCN(C)CC5)cc4)c3)nn2)cn1
inactive: DU-145 prostate 83.4% | K-562 leukemia 31.5% | MALME-3M melanoma 72% | RXF 393 renal 97% | SF-268 CNS 88.7% | SF-295 CNS 58.6% | SF-539 CNS 68.6% | UACC-257 melanoma 100% | M14 melanoma 87%

O=C1Nc2cc(Cl)ccc2/C1=C/c1cccc(OCc2ccccn2)c1
inactive: MALME-3M melanoma 36.4% | SF-268 CNS 13.1% | SF-295 CNS 13.6% | UACC-257 melanoma 44.4%
active: DU-145 prostate 9.98% | K-562 leukemia 4.79% | RXF 393 renal -3.29% | SF-539 CNS -48.2% | M14 melanoma -9.46%
